In PubChem BioAssay AID1159580 (chemical genetic matrix, 2015):
“And” between values parts separate entries of the source, which are not always exact repeats. Equal entries are not always repeated. Hit rate of the full screen: of about 5,500 compounds, about 2,000 (36%) were called active. Not shown: some 18% with an inconclusive outcome. Rule as the data show it: active = normalized growth mostly below about 0.91 (no sharp cut-off); inconclusive = no clear call, values can overlap the other calls; inactive = mostly above about 0.92. The list shows a part of the results.

Assay: chemical genetic growth profiling, strain panel (AID 1159580);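 also: tested at 20 µM; growth read once vehicle control cultures reached saturation at 30 °C; 1 = growth at the plate median or of vehicle wells; lower values mean less growth of the strain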
Conditions: S. cerevisiae deletion strains, growth OD

Measured: normalized growth

O=C(CCBr)N1CCN(C(=O)CCBr)CC1
inactive: locus YAL013W, strain DEP1, stronger effect = lower value 1 | locus YAL021C, strain ccr4, stronger effect = lower value 1.02 | locus YAL026C, strain drs2, stronger effect = lower value 1.01 | locus YAL030W, strain snc1, stronger effect = lower value 1.02 | locus YBL061C, strain skt5, stronger effect = lower value 1.02 | locus YBR009C, strain hhf1, stronger effect = lower value 1.02 | locus YBR021W, strain FUR4, stronger effect = lower value 0.998 | locus YBR023C, strain chs3, stronger effect = lower value 1.03 | locus YBR171W, strain sec66, stronger effect = lower value 1.04 | locus YBR229C, strain ROT2, stronger effect = lower value 1 | locus YBR231C, strain swc5, stronger effect = lower value 1.02 | locus YBR279W, strain paf1, stronger effect = lower value 1.02 | locus YCL011C, strain gbp2, stronger effect = lower value 1.02 | locus YCL016C, strain dcc1, stronger effect = lower value 1.02 | locus YCL029C, strain bik1, stronger effect = lower value 1 | locus YCL061C, strain MRC1, stronger effect = lower value 1.01 | locus YCL069W, strain vba3, stronger effect = lower value 1.02 | locus YCR088W, strain abp1, stronger effect = lower value 1.01 | locus YDL005C, strain med2, stronger effect = lower value 1.02 | locus YDL035C, strain GPR1, stronger effect = lower value 1.01 | locus YDL040C, strain nat1, stronger effect = lower value 1.02 | locus YDL074C, strain BRE1, stronger effect = lower value 1 | locus YDL101C, strain DUN1, stronger effect = lower value 1.01 | locus YDL134C, strain PPH21, stronger effect = lower value 1.01 | locus YDL185W, strain tfp1, stronger effect = lower value 0.988 | locus YDL192W, strain arf1, stronger effect = lower value 1.01 | locus YDR001C, strain nth1, stronger effect = lower value 1.01 | locus YDR069C, strain doa4, stronger effect = lower value 1.02 | locus YDR101C, strain arx1, stronger effect = lower value 1.01 | locus YDR137W, strain rgp1, stronger effect = lower value 1.05 | locus YDR159W, strain sac3, stronger effect = lower value 1.01 | locus YDR162C, strain NBP2, stronger effect = lower value 1.01 | locus YDR195W, strain ref2 1.02 | locus YDR297W, strain sur2, stronger effect = lower value 1.02 | locus YDR318W, strain mcm21, stronger effect = lower value 0.996 | locus YDR334W, strain swr1, stronger effect = lower value 1.02 | locus YDR335W, strain msn5, stronger effect = lower value 1.02 | locus YDR388W, stronger effect = lower value 0.995 | locus YDR392W, strain spt3, stronger effect = lower value 1.03 | locus YDR502C, strain sam2, stronger effect = lower value 0.998 | locus YEL003W, strain gim4, stronger effect = lower value 1.02 | locus YEL037C, strain rad23, stronger effect = lower value 1.01 | locus YEL061C, strain CIN8 (second series), stronger effect = lower value 1.02 | locus YEL061C, strain CIN8, stronger effect = lower value 1 | locus YER015W, strain faa2, stronger effect = lower value 1.02 | locus YER016W, strain bim1, stronger effect = lower value 1.02 | locus YER110C, stronger effect = lower value 0.993 | locus YER111C, strain swi4, stronger effect = lower value 1.02 | locus YER155C, strain BEM2 (second series), stronger effect = lower value 1.02 | locus YER155C, strain BEM2, stronger effect = lower value 1.01 | locus YER167W, strain BCK2, stronger effect = lower value 1.01 | locus YFR010W, strain ubp6, stronger effect = lower value 1.01 | locus YGL078C, strain dbp3, stronger effect = lower value 0.995 | locus YGL086W, strain mad1, stronger effect = lower value 0.991 | locus YGL167C, strain pmr1, stronger effect = lower value 1.02 | locus YGL173C, strain kem1, stronger effect = lower value 1.02 | locus YGL227W, strain vid30, stronger effect = lower value 1.02 | locus YGL240W, strain doc1, stronger effect = lower value 1.02 | locus YGL248W, strain PDE1, stronger effect = lower value 1 | locus YGL253W, strain hxk2, stronger effect = lower value 1 | locus YGR135W, strain pre9, stronger effect = lower value 0.99 | locus YGR229C, strain SMI1, stronger effect = lower value 0.99 | locus YGR252W, strain gcn5, stronger effect = lower value 0.934 | locus YHR013C, strain ard1, stronger effect = lower value 1.04 | locus YHR027C, strain rpn1, stronger effect = lower value 1.01 | locus YHR030C, strain SLT2, stronger effect = lower value 1.01 and 1 | locus YHR079C, strain IRE1 (second series), stronger effect = lower value 0.995 | locus YHR079C, strain IRE1, stronger effect = lower value 0.997 | locus YHR094C, strain hxt1, stronger effect = lower value 0.996 | locus YHR129C, strain ARP1, stronger effect = lower value 1.01 | locus YHR142W, strain chs7, stronger effect = lower value 1.02 | locus YHR200W, strain rpn10, stronger effect = lower value 0.994 | locus YIL066C, strain RNR3, stronger effect = lower value 1.02 | locus YIL073C, strain SPO22, stronger effect = lower value 1.04 | locus YIL125W, strain kgd1, stronger effect = lower value 0.987 | locus YIR030C, strain dcg1, stronger effect = lower value 1 | locus YJL092W, strain hpr5, stronger effect = lower value 1.01 | locus YJL095W, strain BCK1 (second series), stronger effect = lower value 1.01 | locus YJL095W, strain BCK1, stronger effect = lower value 1.01 and 0.998 | locus YJL115W, strain asf1, stronger effect = lower value 1 | locus YJL129C, strain trk1, stronger effect = lower value 1.02 | locus YJL134W, strain LCB3, stronger effect = lower value 1.01 | locus YJL154C, strain vps35, stronger effect = lower value 1.02 | locus YJL164C, strain tpk1, stronger effect = lower value 1.02 | locus YJL166W, strain qcr8, stronger effect = lower value 1.02 | locus YJL168C, strain set2, stronger effect = lower value 0.998 | locus YJL187C, strain SWE1 (second series), stronger effect = lower value 1.02 | locus YJL187C, strain SWE1, stronger effect = lower value 1.02 | locus YJR043C, strain POL32, stronger effect = lower value 1.01
